# Sampled rows, rich in hits. Any-hit rate of the full collection: about 2.8%.
# POLH inh – blocks human DNA polymerase eta activity; Q9Y253; recombinant Pol eta, fluorescent DNA replication assay; Potency, µM (series often up to 114 µM), actives largely listed as inhibitors; actives 1.2% (n = 390,000)
#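 Pol eta (10 nM) was preincubated with compounds for 15 min at room temperature, after which fluorescent replication substrate (50 nM final) was added to start the reaction. Fluorescence was read kinetically at 0 and 10 min.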
# POLK inh – blocks human DNA polymerase kappa activity; purified Pol kappa, fluorescent DNA synthesis assay, 10 min; Potency, µM (doses to about 107 µM), actives largely listed as inhibitors; actives 0.53% (n = 400,000); AID 588579
#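 Kinetic fluorescence screen: compound preincubated 15 min RT with 10 nM enzyme; 50 nM substrate (final) initiates; reads at 0/10 min.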
# WRN inhibitor – inhibitors of human WRN helicase. Potency, µM (top dose mostly 114 µM), actives largely listed as inhibitors. AID 651768. actives 0.46% (n = 360,000). Q14191. WRN helicase unwinding, fluorescent forked duplex, kinetic; further: nearly all actives have a fitted effect of over 55% in size
#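 WRN at 20 nM final preincubated with compound 15 min at room temperature; reaction started with 100 nM fluorophore/quencher forked duplex oligonucleotide and 2 mM ATP final. Unwinding followed kinetically by red fluorescence (ex 525, em 598 nm).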
# PI5P4K alpha inh – inhibitors of human PI5P4K alpha; P48426; PI5P4Kalpha enzyme, ADP-Glo luminescence, 60 min; active compounds read low; max response, %; actives 1.2% (n = 330,000); active means max response of -50% or lower; inconclusive means between -30% and -50%; inactive means -30% or higher; further: value at the top dose of about 77 µM
#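 ADP-Glo luminescence end-point read after a 60 min room-temperature kinase reaction of PI5P4Kalpha plus substrate, initiated with ATP at 5 microM final. Buffer: 0.038 M HEPES pH 7.4, EGTA, 0.1% CHAPS, 5% DMSO.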
# Pol iota inh – inhibitors of human DNA polymerase iota; actives 1% (n = 390,000); AID 588590; Potency, µM (top dose mostly 115 µM), most hits filed as inhibitors; Pol iota fluorescent replication assay, 10 min; Q9UNA4
#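 Pol iota at 10 nM preincubated 15 min with compounds at room temperature; reaction started with fluorescent substrate, 50 nM final. Fluorescence read kinetically at 0 and 10 min; buffer-only wells as negative control.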
# POLB inh – inhibitors of human DNA polymerase beta; actives 1.3% (n = 340,000); Pol beta primer extension/strand displacement, fluorescence kinetic; Potency, µM (top dose mostly 114 µM), actives largely listed as inhibitors; P06746
#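 Preincubation: enzyme (10 nM) with compound, 15 min, RT. Reaction: substrate added to 50 nM final. Reads: 0 and 10 min. Analysis: normalized, Hill fit.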
# A number is an active result; 0 = inactive; ? = inconclusive; - = no result given; [ ] = dose if it differs, or a comment. Unless noted, the call rests on the fitted dose curve; in most records, active means well fitted curve in the direction sought with a large enough effect; inconclusive means small, poorly fitted or top-dose-only effect, or another doubt; inactive means no such curve, though single readings can be large; an effect the other way counts as inactive or inconclusive.
SMILES,POLH inh,POLK inh,WRN inhibitor,PI5P4K alpha inh,Pol iota inh,POLB inh
O=c1ccc2cc3c([nH]c4ccc(Br)cc43)oc-2c1O,-,-,-,-,-,10µM
CCOc1ccc(CN(CC)C(=O)Cc2c[nH]c3ccccc23)cc1OC,0,0,0,0,0,0
COc1ccc(-n2c(SCC(=O)NCc3ccco3)nc3sc4c(c3c2=O)CCN(C)C4)cc1,?,0,0[11.6 µM],0,32µM,?
CCc1nc(Nc2ccc(F)c(Cl)c2)c2c3c(sc2n1)CCCC3,0,0,-,-,0,0
O=C(CN1C(=O)NC2(CCCCC2)C1=O)N1CCN(S(=O)(=O)c2ccccc2)CC1,0,0,0,0,0,0
O=C1C(c2ccccc2)=[N+]([O-])c2ccccc21,?,0,71µM,0,8.9µM,-
COc1ccc(C(=O)COC(=O)c2ccc3c(c2)NC(=O)CS3)c(OC)c1,?,?,0[11.6 µM],?,40µM,-
Cc1ccc(-c2c(C#N)c(N)nc3c2CCCCC3)o1,0,0,0,-,0,0
Cc1coc2c(C)c3oc(=O)c(CCC(=O)N(C)CC(=O)O)c(C)c3cc12,20µM,0,0,0,0,79µM
CCc1ccc(/C=C2\SC(=S)N(CCCC(=O)Nc3ccccc3C(=O)O)C2=O)cc1,?,0,?,?,71µM,?
COc1nc(N)nc(NC(=O)c2cccs2)c1N=O,0,0,?,0,28µM,-
COc1cccc(OC)c1C(=O)Nc1nc2ccc([N+](=O)[O-])cc2s1,0,0,0,0,0,0
Cc1ccc(Cl)cc1N(C)C(=O)c1cc2ccc3cccnc3c2[nH]1,0,0,-,-,?,0
N#CC1=C2SCN(Cc3ccco3)CN2C(=O)CC1c1c(F)cccc1Cl (centres undefined),?,0,0,-50,?,0
CS(=O)(=O)c1sc(C#N)c2c1C(=O)CC(c1ccccc1)C2 (centres undefined),?,0,40µM,0,?,0
Cc1cccc(N2N=C(C(=O)O)CCC2=O)c1,0,0,0,0,0,0
Cc1nn2c(=O)cc(COC(=O)c3ccc(NC(=O)CCc4ccccc4)cc3)nc2s1,0,0,-,-,0,79µM
COc1ccc(C2Nc3ccccc3C(=O)N2Cc2ccccc2)cc1COc1ccccc1F (centres undefined),-,0,-,-,0,-
O=C(N/N=C/c1ccc(OC(=O)c2cccs2)cc1)c1cccc(F)c1,0,0,0,-,0,8.9µM
O=[N+]([O-])c1ccc(Nc2nc(N/N=C/c3cccc(F)c3)nc(N3CCCC3)n2)cc1,0,0,0,0,0,0
Cc1cccc(NC(=O)CSc2ccc(-c3ccccn3)nn2)c1C,0,0,0,0,0,0
COc1ccc(/C=N/NC(=O)c2ccc(Cl)cc2)cc1Cn1cc(Cl)cn1,0,?,0,0,79.4µM,20µM
CCOc1ccc(/C=C/C(=O)Nc2sc3c(c2C(=O)OC)CCCC3)cc1,0,0,-,-,0,0
Cn1c2ccccc2n2c(=O)c(Cl)c(-c3ccccc3)c(C#N)c12,0,0,0,0,0,0
COc1cccc(/C=C/c2[nH]c(=O)[nH]c(=O)c2[N+](=O)[O-])c1O,50.1µM,0,0[11.6 µM],-89.6,11.2µM,0
O=C(O)CN1C(=O)S/C(=C\c2ccc3c(c2)OCO3)C1=O,0,0,0,0,0,-
O=c1cc(-c2ccc(O)cc2)oc2cccc(O)c12,-,0[19.4 µM],-,-,-,-
Cc1cc(C)c(NC(=O)Cn2nnc(-c3nc(-c4ccncc4)no3)c2N)c(C)c1,-,0,-,-,0,0
